The list is not random: actives were taken first. Their share in the collection is about 2.4%.
D2 ag-1 – HTS Assay for Allosteric Agonists of the Human D2 Dopamine Receptor: Primary Screen for Agonists; D(2) dopamine receptor (Homo sapiens), P14416; HEK293 T-REx D2 cells, calcium flux agonist mode; activation, % at 2 µM; 340,000 tested, 0.53% active; AID 485358, 2010;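 active = activation over 3 SD above normal in the single-dose calcium agonist read, cut at about 30% in these data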; note: 0% is about no effect
Target sequence (P14416 whole entry, looked up): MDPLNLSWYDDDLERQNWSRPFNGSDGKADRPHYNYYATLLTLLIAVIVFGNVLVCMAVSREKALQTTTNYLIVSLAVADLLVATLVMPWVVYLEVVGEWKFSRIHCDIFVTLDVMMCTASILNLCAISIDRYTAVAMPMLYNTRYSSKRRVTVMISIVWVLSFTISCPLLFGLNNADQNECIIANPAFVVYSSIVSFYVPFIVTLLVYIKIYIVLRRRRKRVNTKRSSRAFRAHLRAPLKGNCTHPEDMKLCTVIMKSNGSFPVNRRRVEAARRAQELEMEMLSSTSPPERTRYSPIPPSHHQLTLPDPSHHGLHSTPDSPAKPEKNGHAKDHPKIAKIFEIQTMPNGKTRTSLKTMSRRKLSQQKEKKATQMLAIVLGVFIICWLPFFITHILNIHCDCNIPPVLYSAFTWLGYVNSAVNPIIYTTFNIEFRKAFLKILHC
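Calcium-flux readout, 1 cycle/sec over 180 s following compound pin transfer, in inducible HEK293 Trex D2 cells (force-coupled); dopamine controls included. Positive calcium responses during this window marked compounds as potential agonists.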
D2 antag – HTS Assay for Allosteric Antagonists of the Human D2 Dopamine Receptor: Primary Screen for Antagonists | AID 485344, 2010 | 340,000 tested, 2% active | inhibition, % at 10 µM | D(2) dopamine receptor (Homo sapiens), P14416 | HEK293 TREx D2 cells, calcium flux, dopamine EC80; in the data active = inhibition above about 30%; inactive = below that, where a call was filed; note: 0% is about no effect
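Cells plated overnight at 30 C with tetracycline; no-wash calcium dye, 30–90 min RT; 10 s baseline; compound pinned; 180 s read; EC80 dopamine added; another 180 s read.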
D2 PAM-1 – Beta-Arrestin HTS for Positive Allosteric Modulators of the Human D2 Dopamine Receptor: Potentiators. D(2) dopamine receptor (Homo sapiens), P14416. 360,000 tested, 0.23% active. potentiation, % (concentration not given with the values). DiscoveRx D2 beta-arrestin cells, luminescence, 90 min; 100% = 57 uM dopamine signal. AID 624464, 2012; in the data active = potentiation above about 50%; inconclusive = mostly about 30% to 49%
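D2 cells co-treated with compound plus 50 nM dopamine (EC20) for 90 min at 37 deg C to detect potentiation. Beta-arrestin recruitment was read as enzyme-fragment luminescence after 1 h at ambient temperature. Full response was set by 57 uM dopamine.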
D2 ag-2 – Beta-Arrestin HTS for Positive Allosteric Modulators of the Human D2 Dopamine Receptor: Agonists | DiscoveRx PathHunter D2 beta-arrestin, luminescence, 90 min; 100% = 57 uM dopamine signal | 360,000 tested, 0.084% active | activation, % (test concentration not listed); in the data active = activation above about 40%; inconclusive = between about 15% and that limit
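Agonist mode: compounds alone added to overnight-plated D2 PathHunter cells for 90 min at 37 C, with 57 uM final dopamine (EC100) defining full response. Beta-arrestin recruitment detected by chemiluminescent reagent, read after 1 h at ambient temperature.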
D2 PAM-2 – HTS Assay for Positive Allosteric Modulators of the Human D2 Dopamine Receptor: Primary Screen for Potentiators | D(2) dopamine receptor (Homo sapiens), P14416 | HEK293 T-REx D2, calcium flux, EC20 dopamine potentiation | potentiation, % at 10 µM | 340,000 tested, 0.34% active | AID 485347, 2010;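 active = potentiation over 3 SD above the plate norm, cut at about 30% in these data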; note: 0% is about no effect
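Tetracycline-induced HEK293 T-REx cells force-coupled to calcium signalling expressed D2; compounds were pin-added after a 10 s baseline, read kinetically 180 s, then an EC20 dopamine challenge followed with a further 180 s calcium read.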
An asterisk follows results filed as active; ? = inconclusive; / = no result shown.

SMILES	D2 ag-1	D2 antag	D2 PAM-1	D2 ag-2	D2 PAM-2
COc1ccc(CCNC(=O)CCN2C(=O)C3CC=CCC3C2=O)cc1OC (stereo unspecified)	1	64*	-6	-3	2
COc1cccc(NC(=O)C2CCCN2C(=O)Nc2cccc(F)c2)c1 (stereo unspecified)	0	2	3	-2	-2
CCc1ccc(CNC(=O)CCCn2ccc3cc(S(=O)(=O)N4CCCC4)ccc32)cc1	1	/	/	/	-10
Oc1ccc(C(=S)N2CCN(Cc3ccccc3)CC2)cc1	0	-13	-18	-2	-10
CC(C)(Cc1ccc(O)cc1)NC(=O)CC(=O)N=Nc1c(O)[nH]c2ccc(Br)cc12	31*	3	-11	2	-16
O=c1cc2oc3cc(O)c(O)cc3c(-c3ccccc3[N+](=O)[O-])c-2cc1O	1	31*	9	-4	24
CCc1ccc(N2CCN(CCNC(=O)Nc3ccccc3)CC2)cc1	/	74*	10	8	/
COc1ccccc1C/C(N)=N/OC(=O)c1cccc([N+](=O)[O-])c1C	-1	5	136*	?	-1
CC(NC(=O)c1ccco1)C(=O)N1CCN(c2ccccc2)CC1 (stereo unspecified)	1	-4	9	1	-11
COc1ccc2c(=O)c3c(=O)n(CCc4ccccc4)c(C)nc3oc2c1	/	/	0	1	/
CC(C)(C)CC(=O)Nc1cc2c3c(c1)CCC(=O)N3CCC2	0	35*	-10	-1	3
Cc1ccc2[nH]c3c(c2c1)CN(C(=O)CN1CCSCC1)CC3	-3	-13	/	/	-4
Cc1ccc(-c2noc(-c3ccc(NCc4cccnc4)c([N+](=O)[O-])c3)n2)cc1	-1	/	/	/	4
COc1cc(NC(=O)C(CCSC)NS(=O)(=O)c2ccc3c(c2)oc(=O)n3C)cc(OC)c1 (stereo unspecified)	0	/	/	/	-8
CCCSCCCNC(=O)c1cc2c(s1)CS(=O)(=O)C2	0	-5	5	-1	0
CSc1ccc(CN2CCN(CC=C(C)C)C(CCO)C2)cc1 (stereo unspecified)	0	33*	-12	-4	-22
COc1ccc(CN2C3CCC2CC(NC(=O)c2cccc(F)c2)C3)cc1 (stereo unspecified)	0	81*	-2	0	-26
c1ccc(CN2C3=NCCCN3c3ccccc32)cc1	-3	-25	-15	3	12
COc1ccc(CCn2nc(C)c([N+](=O)[O-])c2C)cc1	-1	32*	-6	2	-16
Cc1ccccc1NC(=O)CSC1=C(C#N)C(c2ccsc2)CC(=O)N1 (stereo unspecified)	1	37*	0	-2	-1
CC1CCN(C(=O)c2c(NC(=O)c3ccccc3F)sc3c2CCC(C(C)(C)C)C3)CC1 (stereo unspecified)	1	/	/	/	-8
COc1cc(C(=O)NCCC(=O)NC2CCC(C)CC2)cc(OC)c1OC (stereo unspecified)	0	3	-11	-2	17
COc1ccc(N2CCN(S(=O)(=O)c3ccc(OC)c(C(=O)N4CCCC4)c3)CC2)cc1	0	48*	-13	-2	-10
O=C(O)c1cc(S(=O)(=O)Nc2ccc3cn[nH]c3c2)ccc1Cl	/	/	-4	3	/
Cc1ccc(C)c(Cn2c(=O)cc(C(F)(F)F)c3c(C)nn(C)c32)c1	0	/	/	/	-4
SMILES	D2 ag-1	D2 antag	D2 PAM-1	D2 ag-2	D2 PAM-2
CN1CCN(CCCN2c3ccccc3Sc3ccc(S(=O)(=O)N(C)C)cc32)CC1	1	82*	-37	-6	-23
CC[C@H](C)[C@H](NC(=O)[C@H](Cc1ccc(O)cc1)NC(=O)[C@@H](N)C(C)C)C(=O)N[C@@H](Cc1cnc[nH]1)C(=O)N1CCC[C@H]1C(=O)N[C@@H](Cc1ccccc1)C(=O)O	2	34*	-4	6	7
Cc1cc(OCC(=O)OCC(=O)c2c(N)n(C)c(=O)n(C)c2=O)ccc1Cl	1	7	-3	-3	-10
CC(=O)c1[nH]c(C)c(C(=O)NCc2ccc(Cl)cc2)c1C	0	/	/	/	6
CC1CCC(=O)N(CCSc2ccccc2)CC1 (stereo unspecified)	0	33*	-17	0	-4
Cc1cc(C)nc(N(C#N)Cc2ccccc2C)n1	0	50*	-5	0	-3
CCOC(=O)Cn1ncc(-c2ccccc2)c1N	0	57*	20	-2	-6
CCC(C)Sc1nc2c(c(=O)n1C)SC(C)C2 (stereo unspecified)	-1	-4	1	-1	52*

Screening results as filed in PubChem.
